Bioassay records from PubChem BioAssay.
SSB-PriA inh = inhibitors of Klebsiella pneumoniae PriA binding to SSB C-terminal tail. AlphaScreen SSBct-PriA binding, biotinylated peptide. inhibition, % at 33 µM. 430,000 tested, 0.6% active; in the data active = inhibition mostly above about 37%, no sharp cut-off; inactive = mostly below about 20%;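 note: plate controls were negative control peptide for no effect and reference peptide for full effect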
FadD28 binding = inhibitors of Mycobacterium tuberculosis FadD28 bisubstrate binding | inhibition, % at 12.5 µM | AID 588549 | 360,000 tested, 0.22% active | FadD28 bisubstrate probe binding, fluorescence polarization; in the data active = inhibition above about 8.5%, passing the limit was not always enough
PrP 5UTR inh = inhibition of PrP 5' UTR reporter expression. cell-based PrP 5' UTR mRNA reporter, plate reader. 340,000 tested, 0.35% active. inhibition, % (concentration not given with the values); in the data active = inhibition above about 52%; note: 0 = median of the neutral control wells
BH1578 lux ind = quorum light induction in luxS cqsA deficient V. cholerae | V. cholerae BH1578 lux reporter, luminescence, 6 h | activation, % at 18.7 µM | 350,000 tested, 0.16% active | AID 588436; in the data active = activation mostly above about 9.7%, no sharp cut-off
PrPC surface inh = reduces human prion protein on the cell surface | cell surface PrPC, TR-FRET read-out | inhibition, % at 13.8 µM | AID 720596 | 370,000 tested, 0.43% active | P04156; in the data active = inhibition above about 24%; note: 0% = median of the test wells and 100% = reference compound wells
Numbers without * were called inactive. Rows were chosen to be rich in hits. Some 1.4% of all compounds tested hit in one or more screens of this group.

`O=C(Nc1nnc(C2CC2)s1)C1COc2ccccc2O1` (stereo unspecified) gave SSB-PriA inh -11.4, FadD28 binding -0.6, PrP 5UTR inh -4.0, BH1578 lux ind inactive and PrPC surface inh 9.2.
Screening CC1(C)Cc2ccccc2C(CCl)=N1 returned SSB-PriA inh 45.0*.
`O=C(NCCc1ccccc1)NCCn1ccnc1-c1ncccn1` gave SSB-PriA inh 96.0*.
CS(=O)(=O)N1CCN(c2ccc(-c3ccccn3)nn2)CC1 was read as SSB-PriA inh 77.0*.
Screening CC(=O)c1ccc(NC(=O)CN2C(=O)COc3ccccc32)cc1 returned SSB-PriA inh 56.1*.
`Nc1nnc(-c2ccccc2F)s1` gave SSB-PriA inh 3.9, FadD28 binding -2.6, PrP 5UTR inh -17.6, BH1578 lux ind -0.3 and PrPC surface inh 1.5.
Screening CS(=O)(=O)N1CCN(c2ccc(-c3ccco3)nn2)CC1 returned SSB-PriA inh -8.0.
For CC(=NNS(=O)(=O)c1ccc([N+](=O)[O-])cc1)c1ccc2c(c1)OCO2 the results were SSB-PriA inh 9.2.
For c1ccc(-c2nc([P+](c3ccccc3)(c3ccccc3)c3ccccc3)c(N3CCCCCC3)o2)cc1 the results were SSB-PriA inh 37.0*.
For O=C1CCc2cc(NC(=O)C3CCCO3)ccc2N1 (stereo unspecified) the results were SSB-PriA inh 18.0.
Screening O=C(CCN1C(=O)C2C3C=CC(C3)C2C1=O)NC1CCCc2ccccc21 (stereo unspecified) returned SSB-PriA inh 6.3, FadD28 binding 0.5, PrP 5UTR inh -9.6, BH1578 lux ind 66.5* and PrPC surface inh 0.0.
Screening COc1ccc(C2SCC(=O)Nc3c2c(=O)[nH]n3C2CCCCCC2)cc1 (stereo unspecified) returned SSB-PriA inh -13.5, FadD28 binding 1.5, PrP 5UTR inh -7.3, BH1578 lux ind -0.3 and PrPC surface inh 1.7.
CCCCOc1ccc(-c2cc3c(=O)n(CC(=O)Nc4ccc(Br)cc4F)ccn3n2)cc1 was read as SSB-PriA inh 1.0.
For C/C(=N/NC(=S)NCc1ccco1)c1ccco1 the results were SSB-PriA inh 43.0*.
`O=C(CSCc1cccc(CSCC(=O)Nc2ccccc2)n1)Nc1ccccc1` gave SSB-PriA inh 9.4, FadD28 binding -2.4, PrP 5UTR inh -3.5, BH1578 lux ind -0.5 and PrPC surface inh -0.3.
`Cc1sc(-n2c(C)cc(/C=C3\SC(=S)NC3=O)c2C)c(C#N)c1C` gave SSB-PriA inh -4.4, FadD28 binding 16.9*, PrP 5UTR inh -9.3, BH1578 lux ind inactive and PrPC surface inh -1.4.
Nc1nc(C2C(=O)CCCC2=O)cs1 was read as SSB-PriA inh 57.5*, FadD28 binding 0.9, PrP 5UTR inh -29.5, BH1578 lux ind -0.2 and PrPC surface inh -3.3.
Cc1ccc([C@H](CNC(=O)c2c(F)cccc2Cl)N2CCN(C)CC2)cc1 was read as SSB-PriA inh -6.0.
For CC(C)Nc1nc(-c2ccccn2)nnc1-c1ccccc1 the results were SSB-PriA inh 154.5*.
For N#Cc1nc(-c2ccc(F)cc2)oc1N1CCCC1 the results were SSB-PriA inh -5.5, FadD28 binding -1.1, PrP 5UTR inh -2.4, BH1578 lux ind inactive and PrPC surface inh 5.1.
For CCc1cccc(C)c1N(C(=O)Cn1c(CO)nc2ccccc21)[C@@H](C)COC the results were SSB-PriA inh -4.0.
`COc1cccc(-c2n[nH]c(=S)o2)c1` gave SSB-PriA inh -6.0.
CCCCc1c(-c2ccc(F)cc2F)ncn1CCc1ccccc1OC was read as PrPC surface inh 3.0.
For O=C(NCCCn1ccnc1-c1ccccc1)c1ccc(Br)o1 the results were SSB-PriA inh -36.0.
Screening CC(OC(=O)COc1ccc(Nc2ccccc2)cc1)C(=O)N(C)c1ccccc1 (stereo unspecified) returned SSB-PriA inh 40.1*, FadD28 binding 0.1, PrP 5UTR inh -3.1, BH1578 lux ind inactive and PrPC surface inh -5.1.
Screening CCN(CC)C(=O)C1CCCN(c2ccc([N+](=O)[O-])cc2C=NNC(=O)c2ccccc2)C1 (stereo unspecified) returned SSB-PriA inh -3.0.
`CCN1C(=O)/C(=C/C=C2/Sc3ccccc3N2CCO)SC1=S` gave SSB-PriA inh 17.4, FadD28 binding -4.9, PrP 5UTR inh -15.1, BH1578 lux ind 236.1* and PrPC surface inh -1.4.
For Cc1cc2cc(O)ccc2[nH]1 the results were SSB-PriA inh -11.0.
`CCSc1cccc(C(=O)Nc2ccc(OC)cc2[N+](=O)[O-])c1` gave SSB-PriA inh 51.0*.
`COc1cc(/C=N/NC(=Nc2ccc(C)cc2)c2nc3ccccc3s2)ccc1O` gave FadD28 binding -2.1, PrP 5UTR inh 77.0*, BH1578 lux ind -0.4 and PrPC surface inh 4.1.
`Cc1ccc(F)cc1NC(=O)Cn1c(C)nc2c(sc3ccccc32)c1=O` gave SSB-PriA inh -15.0.
For Cc1sc2ncnc(N3CCCCC3)c2c1-c1ccc(F)cc1 the results were SSB-PriA inh -7.0.
O=[N+]([O-])c1ccc(N2CCNCC2)cc1N1CCCC1 was read as SSB-PriA inh 62.3*.
`O=C(c1cc(-c2ccc3c(c2)OCO3)on1)N1CCN(c2ccccc2)CC1` gave SSB-PriA inh -0.2, FadD28 binding -5.4, PrP 5UTR inh -116.4, BH1578 lux ind -0.7 and PrPC surface inh 1.4.
`CN=c1scc(-c2ccc(OC)cc2)n1N=C(C)c1cccnc1` gave SSB-PriA inh 43.5*.
For COc1ccc(S(=O)(=O)NCc2ccco2)cc1C(=O)N1CCOCC1 the results were SSB-PriA inh -14.0, FadD28 binding -4.5, PrP 5UTR inh -11.1, BH1578 lux ind -2.2 and PrPC surface inh 3.0.
CCCCc1ccc(NC(=O)CSc2n[nH]c(=O)c3cc(-c4ccco4)nn23)cc1 was read as SSB-PriA inh -6.0.
For N#CC1=C(N)SC(N)=C(C#N)C1CCc1ccccc1 the results were SSB-PriA inh -6.4, FadD28 binding -7.1, PrP 5UTR inh -4.0, BH1578 lux ind -0.6 and PrPC surface inh 10.6.
For CC(C)C[C@H]1CNC(=S)N1C[C@H]1CCCN1C[C@H](Cc1ccccc1)N1C[C@H](Cc2ccc(O)cc2)N(CC2CCCCC2)C1=S the results were FadD28 binding -5.2 and PrPC surface inh 7.0.
